A selection: hits, their analogues and other compounds. The true share with any hit is near 0.98%.
LANA DNA inh – blocks KSHV LANA C-terminal domain binding to DNA; MBP-C-LANA/FAM-LBS DNA binding, fluorescence polarization; inhibition, % at 9 µM; 340,000 tested, 0.078% active;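 active = highest replicate inhibition at or above 60% at 9 µM, even if other replicates fall short; inactive = all replicates below 60% inhibition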;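 also: 0% = neutral control wells and 100% = 4 µM acridine orange control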
cardiac RTF act – increases calcium sensitivity of human cardiac regulated thin filaments; P19429+P45379; IANBD-labeled TnC RTF fluorescence at EC20 calcium; 0% EC20 calcium, 100% full calcium; activation, % at 7.2 µM; 340,000 tested, 0.24% active; AID 493008;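 active = activation above the mean over all tested compounds plus 3 SD, cut at about 30% in these data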;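 also: rise in fluorescence read as greater calcium sensitivity of cardiac thin filaments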
E coli Lon inh – inhibits E. coli Lon protease. P0A9M0. purified E. coli Lon protease, fluorescence polarization. inhibition, % at 7.94 µM. 360,000 tested, 0.42% active; in the data active = inhibition above about 13%, passing the limit was not always enough;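 also: 0% = enzyme with probe and DMSO and 100% = no enzyme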
EBV gp42 block – blocks Epstein-Barr virus glycoprotein 42 binding; 220,000 tested, 0.42% active; Fluorescence polarization binding assay, mP read-out; inhibition, % (tested at 21.74 µM); AID 1085; Q1HVG2; in the data active = inhibition above about 50%
Keap1-Nrf2 PPI – Keap1-Nrf2 (human) interaction inhibition; Keap1 Kelch-Nrf2 peptide fluorescence polarization, 1536-well; inhibition, % at 9.4 µM; 340,000 tested, 0.15% active; AID 504523; in the data active = inhibition above about 12%;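 also: human Keap1 Kelch domain with fluorescein labeled Nrf2 9mer peptide probe; 0% = neutral control wells and 100% = peptide positive control; higher means more block of Keap1 binding to Nrf2 peptide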
Target sequence (Q14145 whole entry, looked up, the tested form may be a part): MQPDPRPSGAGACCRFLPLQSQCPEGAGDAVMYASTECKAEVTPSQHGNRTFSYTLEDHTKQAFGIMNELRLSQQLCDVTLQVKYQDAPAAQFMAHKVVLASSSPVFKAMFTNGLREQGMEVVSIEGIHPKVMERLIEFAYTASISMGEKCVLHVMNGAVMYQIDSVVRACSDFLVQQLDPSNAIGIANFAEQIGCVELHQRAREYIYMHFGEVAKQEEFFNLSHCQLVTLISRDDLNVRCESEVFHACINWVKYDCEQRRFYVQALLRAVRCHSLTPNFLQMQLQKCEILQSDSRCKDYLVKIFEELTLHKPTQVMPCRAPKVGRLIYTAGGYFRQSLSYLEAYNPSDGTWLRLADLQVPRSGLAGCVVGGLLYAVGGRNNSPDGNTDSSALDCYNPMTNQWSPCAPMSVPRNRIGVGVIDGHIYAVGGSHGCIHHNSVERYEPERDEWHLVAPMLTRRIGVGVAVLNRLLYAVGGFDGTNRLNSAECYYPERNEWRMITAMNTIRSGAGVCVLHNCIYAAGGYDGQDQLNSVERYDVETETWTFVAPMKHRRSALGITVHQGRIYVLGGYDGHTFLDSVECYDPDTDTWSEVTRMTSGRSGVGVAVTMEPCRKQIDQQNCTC
Cardiac RTF inh – cardiac RTF calcium desensitization | inhibition, % at 7.15 µM | 340,000 tested, 0.12% active | P19429+P45379 | IANBD-labeled cardiac RTF, Ca2+ fluorescence;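 active = inhibition above the mean inhibition of all tested compounds plus 3 SD, cut at about 17% in these data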;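 also: assay run at fixed EC70 calcium of 1.6 mM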
RTF inh confirm – confirmation of inhibitors of cardiac thin filament calcium sensitivity; shares compounds with Cardiac RTF inh; reconstituted cardiac thin filaments, calcium sensitivity fluorescence; inhibition, % at 7.15 µM; 360 tested, 8% active; AID 504635; in the data active = inhibition above about 18%
* = called active by the depositor; x = no result shown.

SMILES	LANA DNA inh	cardiac RTF act	E coli Lon inh	EBV gp42 block	Keap1-Nrf2 PPI	Cardiac RTF inh	RTF inh confirm
CC(=O)c1c(C)[nH]c(C(=O)OCc2ccccc2)c1C	8.8	4.0	-2.3	-10.8	-3.3	1.6	x
Cc1ccc(NC(=O)COC(=O)/C=C/c2cccc(Cl)c2)cc1S(=O)(=O)N1CCOCC1	-2.4	1.4	-2.6	-13.4	0.2	22.4*	-6.0
CSc1ccc(/C=C(\C#N)C(=O)NC2CCCCC2)cc1	-0.9	-2.1	-10.3	-6.8	1.0	9.3	x
CN(C(=O)COC(=O)c1c2c(nc3ccccc13)CCCC2)c1c(N)n(Cc2ccccc2)c(=O)[nH]c1=O	-1.2	-0.4	7.7	x	0.2	-2.9	x
C=CCC[C@@H](Cc1ccc(F)cc1)C(=O)OC[C@@H](NC(=O)[C@@H](CC=C)CC(=O)N[C@@H](CO)Cc1ccccc1)C(C)(C)C	0.1	-3.5	12.6	x	0.2	17.8*	-0.3
O=[N+]([O-])c1ccc(OCc2cccc(COc3ccc([N+](=O)[O-])cc3)n2)cc1	3.1	0.6	-8.6	-16.5	-5.9	17.4*	-4.3
NC(=O)c1cc2ccccc2oc1=NCc1ccccc1	-0.8	-1.7	4.5	-8.2	-2.3	-6.6	x
CN(C)c1ccc(-c2ccnc3c2CC(C)(C(=O)Nc2ccc(F)c(Cl)c2)O3)cc1 (configuration not stated)	x	x	-2.4	x	x	x	x
O=C(CC[C@H]1O[C@@H](n2ccc(=O)[nH]c2=O)[C@H](O)[C@@H]1O)NCc1ccccc1	x	x	-2.2	x	x	x	x
COc1ccc(/C=C2\Oc3cc(OC(=O)N4CCOCC4)ccc3C2=O)cc1	0.6	1.9	-8.0	-17.4	-4.2	-5.6	x
COc1ccc(CCNC(=O)COC(=O)C23CC4CC(CC(Br)(C4)C2)C3)cc1	-0.2	1.9	5.9	-14.0	-1.8	3.6	x
CC1(C)CCCN(C(=O)c2coc(=O)c(Br)c2)C1	64.0*	-17.2	-6.3	52.0*	-3.7	21.5*	2.5
Cn1c(Cn2nnc3ccccc32)nnc1SCC(=O)N1c2ccccc2Sc2ccccc21	-0.2	0.5	-1.5	-14.8	-3.4	-6.8	x
N#Cc1cc2c(nc1SCc1ccccc1)CCCC2=O	1.9	1.5	5.5	-2.4	-1.2	19.6*	-0.4
O=S(=O)(O)c1cccc2c(N=Nc3ccc(O)c4ncccc34)cccc12	47.8	-39.5	4.2	x	5.4	36.8*	9.9
COc1ccc(C(=O)N2CCCCC2c2cc(C(=O)Nc3cccc(C#N)c3)no2)cc1 (configuration not stated)	x	x	-4.7	x	x	x	x
CCOC(=O)Nc1ccc(C)cc1NC(=O)OCC	-1.8	-2.4	10.2	-8.4	-3.9	-1.7	x
CCCS(=O)(=O)N1CCC(C(=O)NCCCN2CCCC2=O)CC1	-1.1	-13.7	-1.8	-15.3	-3.0	19.1*	0.2
COc1cc(N)c2ncccc2c1Cl	-3.1	-3.0	-6.8	x	-2.5	1.5	x
COc1ccc(NC(=S)N(Cc2ccccn2)Cc2ccccc2Cl)cc1	0.3	2.6	2.8	1.9	3.2	17.4*	2.1
O=C(O)c1ccc2nc(-c3ccco3)c(-c3ccco3)nc2c1	29.8	-29.5	12.1	-13.0	5.3	46.9*	70.0*
O=C(OCc1c(F)cccc1Cl)c1cnc2ccccc2n1	0.8	-5.7	6.4	x	3.4	-2.2	x
C=CCn1cccc(C(=O)Nc2ccc(OC)c(OC)c2)c1=O	0.1	x	-5.1	-7.2	3.3	x	x
CSc1nc(-c2ccccc2)cc(C)c1C#N	0.2	8.8	4.4	-23.9	1.1	18.5*	-10.2
Cc1cc(O)c(C=Nc2ccc(N3CCOCC3)cc2)c(C)c1Cl	0.2	8.1	2.7	x	-6.7	-8.1	x
SMILES	LANA DNA inh	cardiac RTF act	E coli Lon inh	EBV gp42 block	Keap1-Nrf2 PPI	Cardiac RTF inh	RTF inh confirm
NS(=O)(=O)c1cc(C(=O)O)cc(N2CCCC2)c1Oc1ccccc1	-0.9	-0.1	-4.2	x	-0.5	18.7*	-2.6
CN1C2CCC1/C(=C\c1ccc(F)cc1)C(=O)/C2=C/c1ccc(F)cc1	-0.9	-3.4	-1.3	2.5	0.6	11.0	x
CC(=O)c1c(C)[nH]c(C(=O)CSc2nnc(-c3ccco3)n2Cc2ccccc2)c1C	1.2	-0.6	0.6	-6.7	-4.3	-4.5	x
CCC(C)[C@H](N)C(=O)N[C@H]1CCC2C3CC=C4C[C@@H](O)CC[C@]4(C)C3CC[C@@]21C (some centres not stated)	x	x	-7.8	x	x	x	x
Cc1cccnc1NC(=O)C1CCCN1S(=O)(=O)c1ccc(Cl)cc1 (configuration not stated)	0.0	-4.7	4.2	x	-1.6	29.4*	-3.2
Cc1cc2nc(-c3ccc(=O)[nH]c3)n(Cc3ccccc3)c2cc1C	1.2	6.0	2.0	x	-0.6	3.6	x
O=C(O)Cc1c[nH]c2ccc(O)cc12	-0.4	3.5	2.4	x	-3.1	17.5*	1.2
CCN(CC(=O)Nc1ccc(NC(C)=O)cc1)C(=O)c1ccc(N2C(=O)c3ccccc3C2=O)cc1	1.3	1.7	-10.2	x	0.8	-14.2	x
Cc1ccc(/C=N/NC(=O)CNC(=O)COc2ccc(Cl)cc2)o1	-0.1	-1.6	-3.2	-0.6	-2.1	18.2*	-4.5
CCn1c(COC(=O)CNC(=O)c2cc(OC)c(OC)c(OC)c2)nc2cc(S(=O)(=O)N(C)C)ccc21	0.2	3.4	-8.8	x	-4.1	0.3	x
COc1ccc(OC)c(S(=O)(=O)NCC(c2ccco2)N2CCc3ccccc3C2)c1 (configuration not stated)	-1.2	-6.5	-2.8	x	0.1	17.8*	-4.5
COc1cc(/C=C/C(=O)OCC(=O)NC(=O)NC23CC4CC(CC(C4)C2)C3)ccc1OCC#N	-0.6	4.8	8.8	-51.5	-2.8	18.5*	-2.4
O=C(CCCCCN1C(=O)c2ccccc2C1=O)Nc1ccccc1	0.1	1.2	-2.4	-9.1	-3.2	18.5*	-5.2
CCOC(=O)Cn1nc(C)cc1NC(=O)c1cccnc1	0.4	-0.3	2.4	-15.9	-0.1	20.7*	-0.6
O=C(Nc1ccc2nc(-c3ccco3)c(-c3ccco3)nc2c1)NC1CC1	0.8	-24.4	14.3	40.0	0.0	23.6*	19.4*
CC1(C)OC(C)(C)/C(=C/Nc2ccc(O)cc2)C1=O	0.0	-7.9	3.3	15.1	-4.7	189.8*	-1.5
CCN(c1ccc(OC)cc1)S(=O)(=O)c1csc(C(=O)N2CCCC2)c1	0.5	0.5	1.6	x	1.2	-2.8	x
CN[C@H](CC(=O)O)C(=O)O	0.8	5.7	2.3	x	-1.3	18.0*	-2.4
C/C=C(\C)C(=O)OC1[C@H](OC(C)=O)C2(CO)C(CC1(C)C)C1=CCC3C4(C)CCC(O[C@@H]5O[C@H](C(=O)O)[C@@H](O[C@@H]6O[C@H](CO)[C@@H](O)[C@H](O)[C@H]6O)[C@H](O)[C@H]5O[C@H]5O[C@H](CO)[C@@H](O)[C@H](O)[C@H]5O)[C@](C)(CO)C4CCC3(C)[C@]1(C)C[C@H]2O (some centres not stated)	3.7	0.4	-2.5	x	3.5	-4.0	x
Cc1cc(NC(=O)CN2CCN(c3ncccn3)CC2)no1	0.0	0.6	-8.4	-11.2	-1.3	21.0*	-1.8
CC(C)CN(C(=O)COC(=O)CCSc1ccc(Cl)cc1)c1c(N)n(Cc2ccccc2)c(=O)[nH]c1=O	x	x	-18.4	x	x	x	x
COc1ccc(N2C(=O)CSC2c2ccccc2[N+](=O)[O-])cc1 (configuration not stated)	1.7	0.0	2.8	-6.6	-1.4	19.0*	0.6

From PubChem BioAssay
